Sampled rows, rich in hits. Any-hit rate of the full collection: about 5.3%.
FBPA coupling cs – counter-screen for Giardia aldolase inhibitors: coupling enzyme system. coupling enzyme system counterscreen, AmpLite Red fluorescence. activity change, negative = inhibition, % at 58.2 µM, hits read low. hit rate 0.67% among 290,000. AID 2472; in the data active means activity change below about -30%
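Fluorescence at 525 nm excitation and 598 nm emission measured inhibition of the coupled detection system without aldolase. Compounds (at 57.5 uM final) were preincubated 10 min at room temperature with coupling enzyme reagent before a 20 min substrate/AmpLite Red step.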
Tau fluor counter – counter-screen for tau fibril formation inhibitors. tau K18 P301L Alexa594 fluorescence, heparin fibrillization. Potency, µM (doses to about 57.7 µM), without a hit: top-dose activity change, negative = decrease. hit rate 0.93% among 280,000. AID 1463; further: potency means the concentration at half of the fitted maximal effect; nearly all actives have a fitted effect of over 55% in size
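Human tau K18 P301L (15 uM unlabeled, 0.24 uM Alexa 594-labeled) in 100 mM sodium acetate pH 7 with 20 uM heparin, 6 hr at 37 C. ThT 30 uM added, 1 hr ambient; Alexa 594 FP and total fluorescence read at 555/632 nm.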
JMJD2E inh – inhibitors of human JMJD2E histone demethylase; JMJD2E catalytic domain, FDH-coupled NADH fluorescence (FDH is formaldehyde dehydrogenase); hit rate 1.6% among 230,000; Potency, µM (series often up to 57.1 µM), inactives show at the top dose activity change, negative = inhibition, most hits filed as inhibitors; AID 2147; active means well fitted inhibition curve with a large enough effect, not every such curve was filed as active; inconclusive means small, poorly fitted or top-dose-only effect, or another doubt; inactive means no such curve, though single readings can be large or run the other way;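 further: potency means the concentration at half of the fitted maximal effect; 0% = wells with enzyme and -100% = buffer wells without enzyme; nearly all actives have a fitted effect of over 50% in size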
Target sequence (B2RXH2 1-337 limits assumed): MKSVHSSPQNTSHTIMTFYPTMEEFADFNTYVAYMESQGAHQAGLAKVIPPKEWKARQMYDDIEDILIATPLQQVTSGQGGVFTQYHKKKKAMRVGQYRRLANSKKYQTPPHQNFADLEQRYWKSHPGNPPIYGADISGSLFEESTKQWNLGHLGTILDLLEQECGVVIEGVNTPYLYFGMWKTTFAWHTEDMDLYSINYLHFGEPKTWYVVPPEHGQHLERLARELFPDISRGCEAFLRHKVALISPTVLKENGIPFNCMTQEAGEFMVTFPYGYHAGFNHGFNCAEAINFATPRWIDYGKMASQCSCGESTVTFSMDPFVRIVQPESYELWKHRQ
Tau fibril FP – inhibitors of human tau fibril formation. P10636. K18 P301L tau heparin fibrillization, Alexa594 FP, 6 h. Potency, µM (doses to about 57.7 µM), for inactives: at the highest dose activity, negative = inhibition, usual class: inhibitors. hit rate 0.39% among 280,000. AID 1468; further: potency means the concentration at half of the fitted maximal effect; nearly all actives have a fitted effect of over 55% in size
Target sequence (P10636 561-689 P618L limits assumed): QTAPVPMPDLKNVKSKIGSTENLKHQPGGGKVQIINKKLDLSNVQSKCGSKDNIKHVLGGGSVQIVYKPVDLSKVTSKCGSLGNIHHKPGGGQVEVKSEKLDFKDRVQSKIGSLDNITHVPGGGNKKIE
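Recombinant K18 P301L […], labeled with Alexa 594 at 0.24 uM over 15 uM unlabeled; heparin inducer 20 uM final; 37 C, 6 hr; FP endpoint.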
Tau ThT inhib – blocks human tau fibril formation measured by thioflavin T | recombinant tau K18 P301L (four-repeat tau fragment), heparin-induced fibrillization, ThT fluorescence | P10636 | Potency, µM (titrated, usually from 57.4 µM), for the others: at the highest dose activity, negative = inhibition, most hits filed as inhibitors | hit rate 2.1% among 270,000; further: potency means the concentration at half of the fitted maximal effect; nearly all actives have a fitted effect of over 55% in size
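Tau K18 P301L fragment (15 uM unlabeled plus 0.24 uM Alexa 594-labeled) in 100 mM sodium acetate pH 7 with compound, fibrillization induced by 20 uM heparin for 6 hr at 37 C. Thioflavin T (30 uM) added, fluorescence read after 1 hr (ex 450, em 510 nm).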
Sfp PPTase inh – Sfp phosphopantetheinyl transferase inhibition. Q9F4F7. Biochemical Sfp PPTase activity, qHTS. Potency, µM, without a hit: largest response in the series, negative = inhibition, actives largely listed as inhibitors. hit rate 3.5% among 310,000. AID 1490;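 further: the enzyme is Sfp with the accession as filed and its product quenches rhodamine fluorescence; potency means the concentration at half of the fitted maximal effect; 0% = enzyme reaction without inhibitor and -100% = no enzyme wells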
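Compounds were incubated with enzyme (final 15 nM) for 15 min at room temperature before substrate addition started the reaction. Fluorescence at 525 nm excitation, 598 nm emission was recorded immediately and after 30 minutes.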
* = called active by the depositor; ? = inconclusive; nt = no result shown; [ ] = another dose, or the depositor's remark. Unless noted, the call rests on the fitted dose curve; in most records, active means well fitted curve in the direction sought with a large enough effect; inconclusive means small, poorly fitted or top-dose-only effect, or another doubt; inactive means no such curve, though single readings can be large; an effect the other way counts as inactive or inconclusive. Unless noted, on the % scale 0 is the no-effect control and ±100 the full control effect.

SMILES	FBPA coupling cs	Tau fluor counter	JMJD2E inh	Tau fibril FP	Tau ThT inhib	Sfp PPTase inh
CC(=O)Nc1sc(NC(=O)c2ccccc2)nc1-c1cccs1	1.5	-11.7%	17.5%	-1.4%	?	0.0%
Cc1ccc(NC(=S)NCC2CCN(C(C)c3ccccc3)C2)cc1 (stereo not given)	0.2	-10.7%	3.7%	-6.8%	2.1%	-24.1%
CCNc1ncc2nc(-c3cc(F)cc(F)c3)c(=O)n(C3CC3)c2n1	-2.5	nt	nt	nt	nt	15.0%
CCC(=S)/C=C1\Sc2ccc3ccccc3c2N1CCCS(=O)(=O)O	-2.4	-6.6%	-21.2%	-15.6%	?	35.5µM*
CCc1ccc2nc(N(CCN(CC)CC)C(=O)c3ccco3)sc2c1	nt	-19.7%	nt	-14.2%	4.6%	nt
O=C(NCCCCc1ccccc1)C12CN(Cc3ccccc3)CC1C(c1cccc([N+](=O)[O-])c1)=NO2 (stereo not given)	1.7	-20.5%	-7.1%	4.0%	-16.3%	8.4%
COc1ccc(S(=O)(=O)N2CCC(Oc3ccc(-n4cnnn4)cc3)CC2)cc1OC	nt	-20.0%	nt	-4.7%	-3.0%	nt
CCCCN(CC)CCNC(=S)Nc1ccc2nc(N3CCN(C)CC3)cc(C)c2c1	0.2	nt	nt	nt	nt	-8.6%
Cc1ccc(CNC(=O)c2c(C)oc3nc(C)nc(N4CCOCC4)c23)cc1	nt	-3.5%	nt	-10.3%	4.5%	nt
CNc1n[nH]c(=S)s1	-2.1	-0.1%	-18.4%	4.0%	-0.3%	35.5µM*
Cc1ccc(CN2CCC(N3CC(C)OC(C)C3)CC2)cc1 (stereo not given)	0.7	nt	nt	nt	nt	-23.5%
C=C1N[C@]2(C(=O)COC(C)=O)[C@@H](C[C@H]3[C@@H]4CCC5=CC(=O)C=C[C@]5(C)[C@H]4[C@@H](O)C[C@@]32C)O1	nt	nt	nt	nt	nt	-1.0%
Cc1ccc(NC(=O)C2CCN(S(=O)(=O)c3c(C)noc3C)CC2)c(C)c1	nt	-1.3%	nt	-1.4%	-4.5%	nt
Cn1c(=O)c2nc(SCC(=O)Nc3ccc(Cl)c(Cl)c3)n(C)c2n(C)c1=O	nt	-4.0%	nt	-5.7%	-5.3%	nt
CCc1noc(-c2ccc(N3CCCCC3C)c([N+](=O)[O-])c2)n1 (stereo not given)	nt	-9.8%	nt	-2.6%	1.4%	nt
Cc1ccc(NC(=O)COc2ccccc2C(=O)Nc2ccccc2)cc1Cl	0.1	?	8.4%	4.47µM*	-0.9%	-3.5%
[O-][n+]1ccccc1SSc1cccc[n+]1[O-]	nt	nt	nt	nt	nt	0.708µM*
Cc1ccc(NCC(=O)N=Nc2c(O)[nH]c3ccc([N+](=O)[O-])cc23)cc1	-31.1*	25.1µM*[quencher]	?	2.9%	15.8µM*	-51.0%
COc1ccc2[nH]c(=O)c(CN(CCc3ccccc3)Cc3nnnn3CC3CCCO3)cc2c1 (stereo not given)	-40.2*	-11.0%	?	-5.7%	?	50.1µM*
CCN(CC)C(=O)CN1CCN(Cc2ccc3c(c2)OCO3)CC1	8.0	nt	nt	nt	nt	79.4µM*
CCNc1ncc2nc(-c3cc(F)cc(F)c3)c(=O)n(Cc3cccs3)c2n1	0.9	nt	nt	nt	nt	36.0%
CCOC(=O)c1sc2nc(N3CCOCC3)c3c(c2c1N)CCC3	-4.1	?	?	17.2%	?	?
CC1=NN(c2ccccc2)C(=O)C1C=Nc1ccccc1O (stereo not given)	-1.2	?	31.6µM*	4.0%	?	-3.7%
COc1ccc(C(=O)N2CCC3(CCCN(Cc4cc(C(F)(F)F)cc(C(F)(F)F)c4)C3)CC2)cc1	-5.8	nt	nt	nt	nt	13.5%
CCOc1ccccc1-c1nnc2n1N=C(c1cc(OC)ccc1OC)CS2	-4.3	nt	nt	nt	nt	-16.0%
SMILES	FBPA coupling cs	Tau fluor counter	JMJD2E inh	Tau fibril FP	Tau ThT inhib	Sfp PPTase inh
FC(F)(F)c1ccc2c(c1)N1CCCC1CN2 (stereo not given)	-11.7	?	1.5%	-6.8%	17.8µM*	?
COC(=O)/C(=C/c1c[nH]c2ccccc12)NC(C)=O	0.5	2.0%	20µM*	-1.3%	-1.8%	5.8%
COc1ccc2[nH]c(=O)c(CN(Cc3ccc(C)cc3)Cc3nnnn3CC3CCCO3)cc2c1 (stereo not given)	-47.2*	-8.5%	?	-7.2%	-14.8%	15.8µM*
O=C(Nc1ccc(F)c(Cl)c1)C1CCN(S(=O)(=O)c2ccc3c(c2)CCCN3C(=O)C2CCC2)CC1	nt	?	nt	?	-2.2%	nt
CCC(=O)Nc1nc(C)c(-c2csc(Nc3ccccn3)n2)s1	-2.4	?	?	?	14.1µM*	?
CCOc1ccc(C(NC(=O)/C=C/c2ccco2)c2ccc(OC)c(OC)c2)cc1 (stereo not given)	1.5	-2.9%	-4.2%	2.6%	-2.0%	?
CCOc1ccc(-n2c(-c3ccc(Br)cc3)cc3c2CC(C)(C)CC3=O)cc1	nt	-17.1%	nt	?	-12.4%	nt
Cc1cccc(-c2nc3c4ccccc4nc(N4CCN(c5cccc(Cl)c5)CC4)n3n2)c1	nt	-3.1%	nt	-0.5%	14.7%	nt
O=C1C(=O)c2ccccc2C(O)=C1CCCCl	-50.4*	-14.5%	-15.9%	-9.5%	?	-26.5%
O=C(CCCC(=O)N1CCN(c2ccc([N+](=O)[O-])cc2)CC1)c1ccccc1	0.3	-8.4%	0.6%	5.7%	2.24µM*	0.5%
COc1cccc(/C=C2\SC(N3CCC(C)CC3)=NC2=O)c1OC	-3.1	nt	nt	nt	nt	50.1µM*
COc1ccccc1C(=O)N1CCN(Cc2cccnc2)CC1	0.8	nt	nt	nt	nt	63.1µM*
Cc1ccc2cc(CN(Cc3ccc(F)cc3)Cc3nnnn3C3CCCC3)c(=O)[nH]c2c1	1.9	-17.6%	?	6.2%	-9.1%	22.4µM*
Cc1ccc2nc(/C(C#N)=C\c3ccc([N+](=O)[O-])o3)[nH]c2c1	nt	12.6µM*[quencher]	-5.8%	?	8.91µM*	13.1%
CCOc1ccc(C2NC(=O)c3ccccc3O2)cc1OC (stereo not given)	-0.9	nt	nt	nt	nt	14.9%
CC1=NC(=O)C(N=Nc2cccc(O)c2)N1c1ccccc1 (stereo not given)	-2.0	?	-8.5%	-4.5%	5.01µM*	-7.0%
O=C(Nc1ccccc1C(F)(F)F)N1CCCCCC1	5.3	0.8%	-0.2%	8.1%	-2.5%	-5.5%
Cc1[nH][nH]c(=O)c1C(c1ccc(-c2ccc(Cl)c(Cl)c2)o1)c1c(C)[nH][nH]c1=O	-45.4*	?	14.7%	?	8.91µM*	56.2µM*
Cc1nc2ccc(C(=O)N/N=C/c3ccccc3O)cc2[nH]1	0.1	nt	nt	nt	nt	19.6%
CC(=O)Nc1ccc(NC2=C(Cl)C(=O)c3ccccc3C2=O)cc1	-1.3	2.24µM*[quencher]	-25.0%	10µM*	2µM*	-3.6%
Cc1ccc(S(=O)(=O)NC2OC(=O)C(Cl)=C2Cl)cc1 (stereo not given)	1.9	-18.6%	-6.8%	?	28.2µM*	-1.6%
CCOc1cc(C(=S)N2CCCCC2)ccc1OCC(=O)NCc1ccccc1	2.8	-11.0%	1.6%	1.5%	-4.8%	-18.6%
CCn1c(CN2CCCCC2)nc2cc(NC(=O)COc3ccccc3C(C)(C)C)ccc21	nt	-0.6%	nt	10.4%	-1.4%	nt
CC[C@H](C)[C@H](NC(=O)CNC(=O)[C@H](CCCNC(=N)N)NC(=O)CNC(=O)[C@@H](NC(=O)[C@H](Cc1ccc(O)cc1)NC(=O)[C@H](Cc1c[nH]c2ccccc12)NC(=O)[C@H](C)NC(=O)[C@@H]1CCCN1C(=O)[C@H](CC(N)=O)NC(=O)[C@@H](NC(=O)[C@H](CC(=O)O)NC(=O)[C@@H]1CCCN1C(=O)[C@@H](N)[C@@H](C)O)[C@@H](C)CC)[C@@H](C)O)C(=O)N[C@@H](CCCNC(=N)N)C(=O)N1CCC[C@H]1C(=O)N[C@H](C(=O)NCC(=O)N[C@@H](CCCNC(=N)N)C(=O)N[C@@H](Cc1ccccc1)C(N)=O)C(C)C	-0.4	nt	nt	nt	nt	13.1%
CC[C@H](C)[C@H](NC(=O)[C@H](Cc1ccc(O)cc1)NC(=O)[C@@H](NC(=O)[C@H](CCCN=C(N)N)NC(=O)[C@@H](N)CC(=O)O)C(C)C)C(=O)N[C@@H](Cc1ccc(N)cc1)C(=O)N1CCC[C@H]1C(=O)N[C@@H](Cc1ccccc1)C(=O)O	-0.4	nt	nt	nt	nt	2.8%

Assay outcomes from PubChem.
